{"source": "the supplement of paper PMC12282887", "tested_on": "E. coli BW25113 marRABp lux reporter", "assay": "promoter activity interaction Z-score (Lux/OD deviation from empty-vector control); higher = stronger promoter induction by the compound", "method": "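E. coli BW25113 (wild type or ΔmarA/ΔsoxS/Δrob) carrying pTU175 luxCDABE promoter reporters was grown in LB in 384-well plates at 37°C with each of 94 compounds at 4 two-fold concentrations, in biological duplicates. Luminescence and OD600 were read every 30 min for 12 h and integrated as AUC over 8 h (0-8 h WT, 1-9 h mutants). Lux AUC was divided by OD AUC; the interaction score is the residual of a Huber robust fit of each promoter against the empty-vector control, then Z-transformed per promoter.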", "note": "± gives the standard deviation of the averaged measurements."}
{"smiles": "CC1(C)S[C@@H]2[C@H](NC(=O)[C@H](N)c3ccc(O)cc3)C(=O)N2[C@H]1C(=O)O", "note": "[Amoxicillin]", "values": [{"measurement": "promoter activity interaction Z-score", "setting": "0.25 µg/ml, genetic background: wild type", "value": "-0.00562 ± 0.025"}, {"measurement": "promoter activity interaction Z-score", "setting": "0.25 µg/ml, genetic background: ΔmarA", "value": "-0.347 ± 0.22"}, {"measurement": "promoter activity interaction Z-score", "setting": "0.25 µg/ml, genetic background: Δrob", "value": "-0.215 ± 0.082"}, {"measurement": "promoter activity interaction Z-score", "setting": "0.25 µg/ml, genetic background: ΔsoxS", "value": "-0.207 ± 0.2"}, {"measurement": "promoter activity interaction Z-score", "setting": "0.5 µg/ml, genetic background: wild type", "value": "-0.157 ± 0.027"}, {"measurement": "promoter activity interaction Z-score", "setting": "0.5 µg/ml, genetic background: ΔmarA", "value": "-0.297 ± 0.22"}, {"measurement": "promoter activity interaction Z-score", "setting": "0.5 µg/ml, genetic background: Δrob", "value": "-0.322 ± 0.047"}, {"measurement": "promoter activity interaction Z-score", "setting": "0.5 µg/ml, genetic background: ΔsoxS", "value": "-0.372 ± 0.14"}, {"measurement": "promoter activity interaction Z-score", "setting": "1 µg/ml, genetic background: wild type", "value": "-0.138 ± 0.097"}, {"measurement": "promoter activity interaction Z-score", "setting": "1 µg/ml, genetic background: ΔmarA", "value": "-0.483 ± 0.18"}, {"measurement": "promoter activity interaction Z-score", "setting": "1 µg/ml, genetic background: Δrob", "value": "-0.211 ± 0.031"}, {"measurement": "promoter activity interaction Z-score", "setting": "1 µg/ml, genetic background: ΔsoxS", "value": "-0.251 ± 0.091"}, {"measurement": "promoter activity interaction Z-score", "setting": "2 µg/ml, genetic background: wild type", "value": 2.97}, {"measurement": "promoter activity interaction Z-score", "setting": "2 µg/ml, genetic background: ΔmarA", "value": 2.07}, {"measurement": "promoter activity interaction Z-score", "setting": "2 µg/ml, genetic background: Δrob", "value": 3.21}, {"measurement": "promoter activity interaction Z-score", "setting": "2 µg/ml, genetic background: ΔsoxS", "value": 1.67}]}
{"smiles": "Cn1c(=O)c2c(ncn2C)n(C)c1=O", "note": "[Caffeine]", "values": [{"measurement": "promoter activity interaction Z-score", "setting": "24.3 µg/ml, genetic background: wild type", "value": "0.925 ± 0.19"}, {"measurement": "promoter activity interaction Z-score", "setting": "24.3 µg/ml, genetic background: ΔmarA", "value": "1.52 ± 0.3"}, {"measurement": "promoter activity interaction Z-score", "setting": "24.3 µg/ml, genetic background: Δrob", "value": "0.0874 ± 0.094"}, {"measurement": "promoter activity interaction Z-score", "setting": "24.3 µg/ml, genetic background: ΔsoxS", "value": "0.874 ± 0.41"}, {"measurement": "promoter activity interaction Z-score", "setting": "48.5 µg/ml, genetic background: wild type", "value": "1.58 ± 0.15"}, {"measurement": "promoter activity interaction Z-score", "setting": "48.5 µg/ml, genetic background: ΔmarA", "value": "1.47 ± 0.32"}, {"measurement": "promoter activity interaction Z-score", "setting": "48.5 µg/ml, genetic background: Δrob", "value": "-0.0293 ± 0.12"}, {"measurement": "promoter activity interaction Z-score", "setting": "48.5 µg/ml, genetic background: ΔsoxS", "value": "1.28 ± 0.27"}, {"measurement": "promoter activity interaction Z-score", "setting": "97.1 µg/ml, genetic background: wild type", "value": "1.63 ± 0.018"}, {"measurement": "promoter activity interaction Z-score", "setting": "97.1 µg/ml, genetic background: ΔmarA", "value": "2.83 ± 0.69"}, {"measurement": "promoter activity interaction Z-score", "setting": "97.1 µg/ml, genetic background: Δrob", "value": "0.0326 ± 0.04"}, {"measurement": "promoter activity interaction Z-score", "setting": "97.1 µg/ml, genetic background: ΔsoxS", "value": "1.55 ± 0.65"}, {"measurement": "promoter activity interaction Z-score", "setting": "194.2 µg/ml, genetic background: wild type", "value": "3.65 ± 0.97"}, {"measurement": "promoter activity interaction Z-score", "setting": "194.2 µg/ml, genetic background: ΔmarA", "value": "4.03 ± 0.93"}, {"measurement": "promoter activity interaction Z-score", "setting": "194.2 µg/ml, genetic background: Δrob", "value": "0.103 ± 0.13"}, {"measurement": "promoter activity interaction Z-score", "setting": "194.2 µg/ml, genetic background: ΔsoxS", "value": "2.91 ± 1.6"}]}
